Bioassay records: PubChem BioAssay, National Center for Advancing Translational Sciences (NCATS)
SMN2 splice up: SMN2 splice variant enhancement; AID 1458; Potency, µM (titrated, usually from 46.1 µM), for inactives: top-dose activity change, positive = activation, usual class: activators; 210,000 tested, 2.8% active; HEK293 SMN2-luciferase splicing reporter, luminescence, 30-36 h; also: % of control where 0% means no effect; nearly all actives have a fitted effect of over 55% in size
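HEK293 cells carry an SMN2 […]–luciferase reporter in which exon 7 inclusion puts luciferase in frame. Cells were plated 10-12 h before compound addition, then incubated 30-36 h at 37C. ONE-Glo luminescence was read; sodium butyrate at 4.5 mM final served as control.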
NPC1 promoter act: activators of NPC1 promoter | Huh7 NPC1 promoter luciferase reporter, 24 h | Potency, µM (highest dose often 9.22 µM), for the others: at the top dose activation, most hits filed as activators | 320,000 tested, 2.4% active | AID 485313; also: % of control where 0% means no effect; nearly all actives have a fitted effect of over 60% in size
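Stable NPC1-promoter luciferase Huh7 line; cpd (DMSO) 24 h, 37 °C, 5% CO2; Amplite luciferase reagent 10 min RT; luminescence readout. qHTS format.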
ELG1 genotox: genotoxicity induction in ELG1-luciferase HEK293T cells; HEK293T ELG1-luciferase reporter, luminescence, 16 h; Potency, µM (titrated, usually from 46 µM), without a hit: at the top dose activity change, positive = activation, actives largely listed as activators; 330,000 tested, 1.3% active; AID 504466; also: % of control where 0% means no effect; nearly all actives have a fitted effect of over 60% in size
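DMSO vehicle served as control against compound-treated ELG1-luciferase HEK293T cells; exposure lasted 16 hr at 37 °C and 5% CO2, followed by ONE-Glo luminescence detection after 30 min.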
p53 reactivation: restores transcriptional activity of mutant p53; H1299 p53-A138V BP100-luciferase reporter, luminescence, 24 h; Potency, µM (titrated, usually from 92.2 µM), for the others: at the highest dose activity change, positive = activation, most hits filed as activators; 320,000 tested, 0.063% active; AID 504706; also: % of control where 0% means no effect; nearly all actives have a fitted effect of over 45% in size
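p53-null H1299 cells stably carrying temperature-sensitive p53-A138V and a BP100-luciferase reporter were pinned with compounds (4-point, 1:5 series) and held 24 hrs at 37 deg C. Luminescence was read 10 min after detection reagent.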
FLuc counter: firefly luciferase modulation, counter-screen for miR-21 project | P08659 | purified FLuc, Km substrates, luminescence inhibition | Potency, µM (doses to about 57.5 µM), inactives show at the highest dose activity change, negative = inhibition, actives largely listed as inhibitors | 360,000 tested, 6.9% active;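 also: plate controls were vehicle for no effect and reference inhibitor for full effect; nearly all actives have a fitted effect of over 55% in size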
Target sequence (P08659 whole entry, looked up): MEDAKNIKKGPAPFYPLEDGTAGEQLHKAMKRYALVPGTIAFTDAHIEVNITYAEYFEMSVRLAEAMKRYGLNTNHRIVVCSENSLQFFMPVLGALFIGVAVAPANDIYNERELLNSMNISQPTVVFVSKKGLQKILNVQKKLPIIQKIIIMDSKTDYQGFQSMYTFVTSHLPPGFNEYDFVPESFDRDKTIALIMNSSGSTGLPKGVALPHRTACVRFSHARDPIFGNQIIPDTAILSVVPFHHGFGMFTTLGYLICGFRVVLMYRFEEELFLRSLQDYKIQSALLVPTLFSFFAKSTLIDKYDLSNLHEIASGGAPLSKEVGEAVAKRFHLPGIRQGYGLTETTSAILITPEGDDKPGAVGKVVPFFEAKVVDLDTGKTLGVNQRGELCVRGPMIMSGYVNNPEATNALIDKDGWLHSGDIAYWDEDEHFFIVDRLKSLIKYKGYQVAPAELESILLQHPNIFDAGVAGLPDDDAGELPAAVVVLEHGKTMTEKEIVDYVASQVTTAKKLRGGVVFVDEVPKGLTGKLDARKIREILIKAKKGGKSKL
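Purified P. pyralis luciferase, 10 nM final, with Km-level 10 uM D-luciferin and 10 uM ATP in 50 mM Tris acetate pH 7.5, 10 mM Mg acetate, 0.01% Tween-20, 0.05% BSA; 6-point qHTS titration about 60 µM downward; luminescence read.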
Rab9 promoter act: Rab9 promoter activation; Huh7 Rab9 promoter-luciferase reporter, luminescence, 24 h; Potency, µM (doses to about 9.22 µM), for the others: top-dose activation, negative = inhibition, most hits filed as activators; 320,000 tested, 2.8% active; AID 485297; also: % of control where 0% means no effect; nearly all actives have a fitted effect of over 60% in size
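Luminescence read-out: Huh7 cells stably expressing Rab9-luciferase, treated 24 h with compound at 37 °C, then lysed with luciferase reagent for 10 min at ambient before reading.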
The depositor's hits bear a star; ? = inconclusive; . = no result given; [ ] = another dose, or the depositor's remark. An excerpt weighted towards active compounds, which were near 7.4% of everything screened. Calls follow the shape of the dose curve; as a rule, active = well fitted curve in the direction sought with a large enough effect; inconclusive = small, poorly fitted or top-dose-only effect, or another doubt; inactive = no such curve, though single readings can be large; an effect the other way counts as inactive or inconclusive. Potency is read from the fitted curve at half-maximal effect.

SMILES	SMN2 splice up	NPC1 promoter act	ELG1 genotox	p53 reactivation	FLuc counter	Rab9 promoter act
CCC1(CC)NC(=O)N(CC(=O)OCC(=O)c2ccccc2OC)C1=O	.	-2%	3%	-1%	1%	1%
COc1ccc(/C=N/NC(=O)c2ccc(COc3cccc4cccnc34)cc2)cc1OC	-12%	1%	-12%	-4%	?	1%
COc1ccc(-n2nc(C(=O)NCC(=O)N3CCN(C)CC3)c3ccccc3c2=O)cc1	.	-3%	4%	5%	15µM*	0%
CCOC(=O)CSCc1nc(-c2ccc(Cl)cc2)oc1C	-19%	2%	3%	-10%	17µM*	-8%
CCn1c(CCCOc2ccc(Cl)cc2Cl)nnc1SCC(=O)Nc1cc(F)ccc1C	-8%	-5%	-2%	?	17µM*	11%
c1ccc(CSc2nnc3ccc(-c4cccs4)nn23)nc1	?	4%	7%	10%	.	10%
CC(C)c1cc(-c2nc(-c3ccccc3)no2)n[nH]1	.	.	.	.	1.7µM*	.
CN(C)/C=C/C(=O)c1ccc(-n2cccc2)cc1	13µM*	3.5µM*	?	16%	11µM*	2.8µM*
CCn1c2ccccc2c2cc(NC(=O)COC(=O)c3ccccc3F)ccc21	-51%	-2%	?	-1%	-1%	-5%
CC(C)OCCCNC(=O)c1ccc(CSc2nc3cccnc3n2Cc2ccccc2)cc1	.	.	.	.	-13%	.
CCOc1ccc(/C=C/C(=O)c2c(O)c3ccccc3oc2=O)cc1	-23%	-1%	1%	10%	11µM*	15%
CC1=NOC(=O)/C1=C\c1ccc(-c2ccc(Br)cc2C(=O)O)o1	.	0%	3%	2%	?	-3%
CCC(=O)Nc1cccc(NC(=O)c2ccccc2Cl)c1	-22%	-3%	-4%	-3%	-4%	-3%
Oc1nc(Nc2ccc(Cl)cc2Cl)sc1/C=C1\C=Nc2ccccc21	3.2µM*	1%	-3%	13%	-10%	-6%
CCN(CC)CCCNC(=O)CCC(=O)Nc1ccc2nc(N3CCCCC3)cc(C)c2c1	-7%	12%	7%	?	-4%	-6%
COc1cccc(C(=O)NC(=S)Nc2cccnc2)c1	?	23%	11%	?	?	?
Clc1ccc(OCc2nc(-c3ccncc3)no2)c(Cl)c1	16µM*	0.89µM*	7.3µM*	?	2.1µM*	0.63µM*
Cc1ccc(Nc2nnc(SCC(=O)Nc3ncc(S(=O)(=O)c4ccc([N+](=O)[O-])cc4)s3)s2)cc1	0%	21%	?	-3%	2.4µM*	18%
Cc1ccc(C2=NOC(=O)/C2=C\c2ccc(C)o2)cc1	.	18%	?	7%	?	0%
Cc1noc(-c2ccc(-c3noc(-c4ccc(Cl)cc4)n3)cc2)n1	.	.	.	.	0%	.
Cc1ccc(OCc2nc(-c3ccccc3)no2)cc1	.	?	?	18%	7.6µM*	4µM*
COc1ccc(NC(=O)CCc2c(C)nn(-c3ccc(N4CCOCC4)nn3)c2C)cc1	.	16%	17%	?	?	15%
C/C(=N/NC(=O)c1cc(C(C)C)[nH]n1)c1cccs1	11µM*	0.4µM*	?	?	5.4µM*	0.5µM*
C[C@H]1[C@H](O)[C@@H](C)C=CC=CC=CC=CC=CC=CC=C[C@H](O[C@@H]2O[C@@H](C)[C@H](O)[C@@H](N)[C@@H]2O)C[C@@H]2O[C@](O)(C[C@@H](O)C[C@@H](O)[C@@H](O)CC[C@@H](O)C[C@@H](O)CC(=O)O[C@H]1C)C[C@H](O)[C@H]2C(=O)O	-4%[9.22 µM]	.	.	.	.	.
Cc1cccc(Nc2nc3ccccc3s2)c1C	10µM*	3.2µM*	6.5µM*	?	2.4µM*	2.5µM*
C(/CCc1ccccc1)=N\Nc1nc2ccccc2[nH]1	9%	14%	?	?	2.1µM*	22%
Cc1ccc(-c2noc(COc3ccccc3C)n2)cc1	19%	18%	?	?	21µM*	23%
O=C1NC(=O)/C(=C/c2ccc(N3CCOCC3)o2)N1	.	-1%	1%	1%	-2%	0%
Cc1ccc(C(=O)Nc2cccc(-c3ccc(N4CCOCC4)nn3)c2)cc1	.	2.5µM*	1%	27%	1.3µM*	3.5µM*
C/C(CC(=O)N1CCN(C=O)CC1)=N\NC(=O)c1cc2ccccc2cc1O	16%	-3%	0%	?	21µM*	-5%
